PubChem BioAssay AID583 (Sanford-Burnham Center for Chemical Genomics, 2007)
Values joined by “and” are separate entries in the source; they are usually repeats but may differ in a detail not shown here. Equal values may be shown once. About 80 (0.06%) of roughly 140,000 compounds were called active. Rule as the data show it: active = displacement above about 50%; inactive = the rest. For the sample, actives were picked, then their nearest neighbours and some compounds at random.

What follows are compounds tested against Heat shock 70 kDa protein 1A (Homo sapiens) (UniProt P0DMV8) (assay: small molecules displacing fluorescent ligand from Hsp70 – biochemical, fluorescence polarization, primary screen (AID 583;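 also: plate controls were vehicle for no effect and reference ligand for full effect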)). Conditions: Hsp70 fluorescence polarization probe displacement, mP; at 20 µM; active compounds read high.
Heat shock 70 kDa protein 1A (Homo sapiens), sequence (P0DMV8 whole entry, looked up): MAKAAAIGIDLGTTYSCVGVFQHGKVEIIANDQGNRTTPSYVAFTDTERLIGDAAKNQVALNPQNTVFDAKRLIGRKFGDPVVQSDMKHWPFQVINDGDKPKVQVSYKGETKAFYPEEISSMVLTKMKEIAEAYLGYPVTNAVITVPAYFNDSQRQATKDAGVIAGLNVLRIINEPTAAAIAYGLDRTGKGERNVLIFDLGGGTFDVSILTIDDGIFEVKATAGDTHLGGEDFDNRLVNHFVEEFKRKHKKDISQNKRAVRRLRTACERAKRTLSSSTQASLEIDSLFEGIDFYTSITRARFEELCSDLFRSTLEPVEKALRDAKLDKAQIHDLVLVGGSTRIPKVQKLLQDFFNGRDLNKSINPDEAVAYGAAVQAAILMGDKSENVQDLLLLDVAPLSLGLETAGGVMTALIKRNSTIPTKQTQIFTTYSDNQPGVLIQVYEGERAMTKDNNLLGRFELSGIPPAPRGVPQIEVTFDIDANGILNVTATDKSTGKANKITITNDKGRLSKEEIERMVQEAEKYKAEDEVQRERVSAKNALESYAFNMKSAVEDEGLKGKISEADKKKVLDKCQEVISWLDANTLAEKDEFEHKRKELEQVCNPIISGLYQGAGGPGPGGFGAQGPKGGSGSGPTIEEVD

displacement, active:
O=C(O)c1ccc(-c2ccc(/C=C3\SC(=S)N(c4ccc([N+](=O)[O-])cc4)C3=O)o2)cc1 55.5%
CCOc1ccc(N2C(=O)/C(=C/c3ccc(I)o3)C(=O)NC2=S)cc1 96.7%
N#Cc1c(NC(=O)CCN2C(=O)c3ccccc3C2=O)sc2c1CCCC2 72.6%
CC(=O)NS(=O)(=O)c1ccc(NC(=O)c2ccc([N+](=O)[O-])c(C)c2)cc1 61.3%
COc1ccccc1NC1=NC2(CCCCC2)N=C(N)N1 97.6%
Cc1ccc(N=C2NC(=O)/C(=C/c3ccc(O)c([N+](=O)[O-])c3)S2)cc1Cl 66.9%
Cc1c(NC(=O)c2ccccc2[N+](=O)[O-])cccc1-c1nc2cc(Cl)ccc2o1 60.1%
O=C(O)C1Nc2c(cccc2[N+](=O)[O-])C2C=CCC12 (stereo unspecified) 76.9%
CCc1ccc(N2C(=O)/C(=C/c3ccc(I)o3)C(=O)NC2=S)cc1 84.7%
Cc1ccc(C)n1-c1ccccc1C(=O)O 92.7%
CCOC(=O)c1c(C)nc(C)nc1NC(=O)c1ccccc1 85.3%
O=C1NC(=S)N/C1=C\c1ccc(-c2cc([N+](=O)[O-])ccc2Br)o1 51.2%
O=C1N=c2ccccc2=C1c1s/c(=N/N=C2/C(=O)Nc3ccccc32)n(-c2ccc(O)cc2)c1O 93.6%

displacement, inactive:
COc1ccc(Cn2c3nc4ccccc4nc3c3c(=O)n(Cc4ccco4)c(C)nc32)cc1 2.5%
CC1CCCCN1CCNC(=O)CC1Oc2ccccc2NC1=O (stereo unspecified) 9.4%
Nc1cc(S(=O)(=O)O)cc2cccc(S(=O)(=O)O)c12 4.7%
COc1ccc(OC)c(NC(=S)NC(NC(=O)Cc2ccccc2)C(Cl)(Cl)Cl)c1 (stereo unspecified) -6.4%
Cc1ccc(C)n1-c1ccc(CC(=O)O)cc1 23.3%
O=S(=O)(c1cc(Cl)cc(Cl)c1O)c1cc(Cl)cc(Cl)c1O 8.8%
COc1cc(NC(=O)c2ccc3c(c2)OCCO3)ccc1NC(=O)c1ccco1 -0.4%
Cc1ccc(/C(N)=N/OC(=O)c2ccccc2F)cc1 2.5%
CCOc1ccc(N(CC(=O)NC2CCCCC2)S(=O)(=O)c2ccc(Cl)cc2)cc1 2.4%
Cc1nc(=O)c(-c2ccccc2)c(C)n1-c1ccccc1C(=O)O 6.5%
CC(Sc1ccc2nnc(-c3ccc(F)cc3)n2n1)C(=O)O (stereo unspecified) -5.3%
C=CCn1c2ccccc2c2nnc(SCC(=O)Nc3sc4c(c3C#N)CCCC4)nc21 -2%
O=C1NC(=O)N(c2ccc(Br)cc2)C(=O)/C1=C\C=C\c1ccco1 -7.2%
C/C(=N\NC(=O)c1cc(-c2cccc([N+](=O)[O-])c2)n[nH]1)c1ccccc1O -0.9%
Cc1ccc(NC(=O)c2ccccc2O)cc1 2.2%
CCOc1cccc(=O)c2c(C)oc(C)c12 28% and 19.3%
COC(=O)c1ccc(C(=O)OC)c(NC(=O)CSc2nnc(-c3ccccc3Cl)o2)c1 1.6%
O=C1NC(=O)N(c2ccccc2F)C(=O)/C1=C/c1ccc(I)o1 20.6%
COc1cccc(C(=O)CSc2nnc(COc3cccc4cccnc34)o2)c1 3.7%
O=c1ccc(Oc2nc(N3CCOCC3)nc(N3CCOCC3)n2)nn1-c1ccccc1 6.5%
CCC(c1nnc(SCc2nc3ccccc3s2)n1Cc1ccccc1)N(C)C (stereo unspecified) -2.1%
Cc1c(Cl)cccc1N=C1NC(=O)/C(=C/c2ccc(O)c([N+](=O)[O-])c2)S1 13.2%
COc1ccc(C2Nc3ccccc3NC3=C2C(=O)CC(c2ccc(Cl)cc2)C3)cc1 (stereo unspecified) -0.1%
CC1=C(C(=O)Nc2ccccc2C)C(c2ccc(C)o2)N2C(=O)CSC2=N1 (stereo unspecified) 1.1%
O=C(O)C1Nc2c(O)cccc2C2C=CCC12 (stereo unspecified) 16.1%
Cc1ccc(-c2ccccc2)n1-c1cccc(C(=O)O)c1 -1.8%
O=C(Cn1ncc2c1-c1ccccc1OC2)Nc1nc2ccccc2s1 0%
Oc1[nH]c2ccccc2c1N=Nc1nc(-c2ccccc2)c2cc(Br)ccc2n1 -0.1%
Cc1ccc(-c2ccccc2)n1-c1ccc(O)c(C(=O)O)c1 4.2%
Cc1cc(N)ccc1-n1c(C)ccc1C -2.7%
Cc1c(C(=O)Nc2ccc3oc(-c4ccc(Cl)cc4Cl)nc3c2)cccc1[N+](=O)[O-] -1.5%
COc1cc(/C=C2\SC(=Nc3ccc(C)c(Cl)c3)NC2=O)ccc1O -0.7%
Brc1ccc(/C=N/c2ncn[nH]2)cc1 3.3%
COCCOC(=O)c1ccc(NC(=O)COc2ccc(C)cc2)cc1 3.9%
Cc1ccc(NC2=C(Cl)C(=O)N(c3ccccc3Cl)C2=O)cc1C 0.5%
Cc1nn(-c2ccc(F)cc2)c(C)c1NS(=O)(=O)c1ccc(Cl)cc1 1%
O=C(O)c1ccc(-n2cccc2)cc1O -0.2%
Cc1cc(=O)[nH]c(SCC(=O)Nc2ccc(S(N)(=O)=O)cc2)n1 4.4%
COc1ccc(C2c3c(oc4ccccc4c3=O)C(=O)N2CC2CCCO2)cc1 (stereo unspecified) -2.4%
Cc1ccc(C)n1-c1cc(C(=O)O)ccc1O 27%
Cc1ccc(-c2ccccc2)n1-c1ccccc1C(=O)O 5.6%
CCOC(=O)C(=O)Nc1ccc(C(N)=O)cc1 -0.8%
Cc1ccc(-c2ccccc2)n1-c1ccc(C(=O)O)cc1 -1.6%
CCCN1C(=O)/C(=C2\SC(=S)N(CCC(=O)O)C2=O)c2ccccc21 -0.7%
CCn1cc(Br)c(C(=O)Nc2ccc(OC)cc2)n1 8.2%
COc1ccc(CC(=O)c2cc(OC)c(OC)cc2CC(=O)O)cc1OC -0.7%
CCOc1cc(C2Nc3ccc4ccccc4c3C3=C2CC(C)(C)CC3=O)ccc1O (stereo unspecified) 2.3%
Nc1ccc(S(=O)(=O)O)c2cccc(S(=O)(=O)O)c12 6.4%
COc1ccc(N2C(=O)C3C(C2=O)N2CCCN2C3c2ccc(Cl)cc2)cc1 (stereo unspecified) 2.3%
CCCCOc1ccc(N2C(=O)C3CC(C)=C(C)CC3C2=O)cc1 (stereo unspecified) 0.2%
CCOc1cc(/C=C2/SC(=S)NC2=O)cc(Cl)c1OCc1ccc(Cl)cc1Cl 4.9%
Cc1c(C(=O)N2CCc3ccccc3C2)sc2nc(-c3ccccc3)cn12 0.5%
O=C(COc1ccc(Cl)cc1Cl)NNC(=O)CN1C(=O)/C(=C/c2ccc(Cl)cc2Cl)SC1=S 0.4%
